# Source: PubChem BioAssay (NCATS)
# Records with an inconclusive call do not appear. Entries that show only a call come without a potency. Activity calls are given as the source filed them. Calls follow the shape of the dose curve; as a rule, active = well fitted curve in the direction sought with a large enough effect; inconclusive = small, poorly fitted or top-dose-only effect, or another doubt; inactive = no such curve, though single readings can be large; an effect the other way counts as inactive or inconclusive.
# Legend:
# [1] = molecular target: Glutathione peroxidase 1 (Homo sapiens) (UniProt P07203); assay: Primary qHTS Assay for Inhibitors of Recombinant Selenoprotein Glutathione Peroxidase 1 (GPX1) (AID 1845191); also: nearly all actives have a fitted effect of over 65% in size
# Glutathione peroxidase 1 (Homo sapiens), sequence (P07203 whole entry, looked up): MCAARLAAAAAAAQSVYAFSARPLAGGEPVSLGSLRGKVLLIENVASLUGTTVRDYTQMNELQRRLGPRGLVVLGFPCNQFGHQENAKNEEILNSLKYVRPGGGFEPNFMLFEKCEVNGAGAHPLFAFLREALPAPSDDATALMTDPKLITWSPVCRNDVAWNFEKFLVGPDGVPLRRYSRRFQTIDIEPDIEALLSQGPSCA
# Summary of the method: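 GR-coupled readout: NADPH consumption tracked by fluorescence, ex 340/em 450 nm, at t=0 and after 15 min at RT. Final mix 10 nM GPX1, 1 mM GSH, 0.5 mM CHP, 0.5 mM NADPH, 100 nM GR, 0.01% BSA, following 30 min enzyme–compound preincubation.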
# [2] = molecular target: Phospholipid hydroperoxide glutathione peroxidase GPX4 (Homo sapiens) (UniProt P36969); assay: Primary qHTS Assay for Inhibitors of Recombinant Selenoprotein Glutathione Peroxidase 4 (GPX4) (AID 1845192); also: nearly all actives have a fitted effect of over 65% in size
# Phospholipid hydroperoxide glutathione peroxidase GPX4 (Homo sapiens), sequence (P36969 whole entry, looked up): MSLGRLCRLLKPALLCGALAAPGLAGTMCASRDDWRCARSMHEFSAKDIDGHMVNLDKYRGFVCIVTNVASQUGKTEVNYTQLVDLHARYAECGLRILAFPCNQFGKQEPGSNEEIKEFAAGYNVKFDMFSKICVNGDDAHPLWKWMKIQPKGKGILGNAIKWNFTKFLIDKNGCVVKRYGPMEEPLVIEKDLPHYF
# Summary of the method: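 Steps: GPX4 plus compound, 30 min RT; add GR/GSH/NADPH master mix; start with cumene hydroperoxide; read 340/450 nm fluorescence at 0 and 15 min. Finals were 200 nM GPX4, 1 mM GSH, 0.5 mM CHP, 0.5 mM NADPH, 100 nM GR.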
# [3] = molecular target: Luciferin 4-monooxygenase (Photinus pyralis) (UniProt P08659); assay: Primary firefly luciferase (FLuc) qHTS assay for identification of artifact compounds. (AID 1845220); also: nearly all actives have a fitted effect of over 60% in size
# Summary of the method: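 D-luciferin and ATP (10 uM each, final) in Tris acetate buffer pH 7.6 were incubated with compounds for 15 min at room temperature. The reaction was started with 10 nM Photinus pyralis luciferase and luminescence read after 5 min. Percent inhibition was fitted to a 4-parameter Hill equation.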
# [4] = Primary fluorescence-based thiol-reactive (MSTI) qHTS assay for identification of artifact compounds. (AID 1845221);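 also: series mostly up to about 54 µM; thiol-reactive compounds lower the probe fluorescence signal; nearly all actives have a fitted effect of over 65% in size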
# Summary of the method: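 Probe: MSTI 4 uM, PBS pH 7.4, 2% DMSO. Incubation 1 h, RT, light-protected. Readout fluorescence 525/598 nm.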
# [5] = system: Nanoluciferase (engineered Oplophorus gracilirostris luciferase); assay: Primary Nanoluciferase (NLuc) qHTS assay for identification of artifact compounds. (AID 1845222); also: series mostly up to about 54 µM
# Summary of the method: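 Diluted conditioned medium from NLuc-expressing S16 cells treated with compounds for 15 min at room temperature, then Nano-Glo substrate added; luminescence read after 5 min. Percent inhibition versus no-enzyme and DMSO controls fitted to 4-parameter Hill equation.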
# [6] = Primary redox qHTS assay for identification of artifact compounds. (AID 1845223)
# Summary of the method: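 Redox-cycling detection via DTT (250 uM final) oxidation coupled to Amplex Red (25 uM)/HRP (250 mU/mL) in HBSS. 15 min preincubation plus 30 min after DTT, room temperature. Ex/Em 525/598 nm; 4-parameter Hill fit against DMSO and 10 uM DA3003.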
structure (smiles),measurement,setting,value
O=C1/C(=C/c2ccccc2)C[C@@]2(O)[C@H]3Cc4ccc(O)c5c4[C@@]2(CCN3CC2CC2)[C@H]1O5,Potency,[1],inactive
same,Potency,[2],inactive
N[C@@]1(C(=O)O)CC[C@@H](C(=O)O)C1,Potency,[1],inactive
same,Potency,[2],inactive
CC1CCC(C(C)C)C(OC(=O)c2ccccc2N)C1 (configuration not stated),Potency,[1],inactive
same,Potency,[2],inactive
C[N+](C)(C)CC#CCN1CCCC1=O,Potency,[1],inactive
same,Potency,[2],inactive
O=[N+]([O-])/C=C/c1ccc2c(c1)OCO2,Potency,[1],inactive
same,Potency,[2],inactive
CCC(=O)O[C@@](Cc1ccccc1)(c1ccccc1)[C@@H](C)CN(C)C,Potency,[1],inactive
same,Potency,[2],inactive
CCCCNCC(O)c1ccc(O)cc1 (configuration not stated),Potency,[1],inactive
same,Potency,[2],inactive
Cn1sc(Cl)cc1=O,Potency,[1],inactive
same,Potency,[2],inactive
O=c1[nH]cc(N(CCCl)CCCl)c(=O)[nH]1,Potency,[1],inactive
same,Potency,[2],inactive
O=C(NCNC(=O)NC1C(=O)NC(=O)N1CO)NC1C(=O)NC(=O)N1CO (configuration not stated),Potency,[1],inactive
same,Potency,[2],inactive
NC(C(=O)O)c1cc(=O)[nH]o1 (configuration not stated),Potency,[1],inactive
same,Potency,[2],inactive
C[C@]12CCC(=O)C=C1C=C[C@@H]1[C@@H]2CC[C@@]2(C)[C@H]1CC[C@@]2(O)CCC(=O)O,Potency,[1],inactive
same,Potency,[2],inactive
CC(N)Cc1c[nH]c2ccc(OCc3cccs3)cc12 (configuration not stated),Potency,[1],inactive
same,Potency,[2],inactive
CCNC1(c2cccs2)CCCCC1=O (configuration not stated),Potency,[1],inactive
same,Potency,[2],inactive
CC[N+](C)(CC)CCOC(=O)C(O)(c1ccccc1)c1ccccc1,Potency,[1],inactive
same,Potency,[2],inactive
C[N+]1(C)CCCCC1COC(=O)C(O)(c1ccccc1)c1ccccc1 (configuration not stated),Potency,[1],inactive
same,Potency,[2],inactive
NNC(=O)c1ccc(O)cc1,Potency,[1],inactive
same,Potency,[2],inactive
CCCN(CCC)[C@@H]1CCc2cccc(O)c2C1,Potency,[1],inactive
same,Potency,[2],inactive
CC(C)(O)[C@@H]1[C@H]2OC(=O)[C@@H]1[C@]1(O)C[C@H]3O[C@]34C(=O)O[C@H]2[C@]14C,Potency,[1],inactive
same,Potency,[2],inactive
CP(=O)(O)C1=CCNCC1,Potency,[1],inactive
same,Potency,[2],inactive
CC(C)NP(=O)(NC(C)C)OP(=O)(NC(C)C)NC(C)C,Potency,[1],inactive
same,Potency,[2],inactive
C[C@H](N)Cc1cccc(C(F)(F)F)c1,Potency,[1],inactive
same,Potency,[2],inactive
COC(=O)N1CCN(C(=O)Cc2ccc(Cl)c(Cl)c2)C(CN2CCCC2)C1 (configuration not stated),Potency,[1],inactive
same,Potency,[2],inactive
CC(N)Cc1c[nH]c2ccc(O)cc12 (configuration not stated),Potency,[1],inactive
same,Potency,[2],inactive
N#CCCN,Potency,[1],inactive
same,Potency,[2],inactive
COc1ccc2[nH]cc(CCN)c2c1,Potency,[1],inactive
same,Potency,[2],inactive
CC(N)Cc1ccc(O)cc1 (configuration not stated),Potency,[1],inactive
same,Potency,[2],inactive
COc1ccc(OC)c(C(O)C(C)N)c1 (configuration not stated),Potency,[1],inactive
same,Potency,[2],inactive
CCCC(=O)OC(C(Cl)(Cl)Cl)P(=O)(OC)OC (configuration not stated),Potency,[1],inactive
same,Potency,[2],inactive
CCC1C(C)=NN=C(c2ccc(OC)c(OC)c2)c2cc(OC)c(OC)cc21 (configuration not stated),Potency,[1],inactive
same,Potency,[2],inactive
CCNCC(O)c1cccc(O)c1 (configuration not stated),Potency,[1],inactive
same,Potency,[2],inactive
C/C(=C\c1csc(C)n1)[C@@H]1C[C@@H]2O[C@]2(C)CCC[C@H](C)[C@H](O)[C@@H](C)C(=O)C(C)(C)[C@@H](O)CC(=O)O1,Potency,[1],inactive
same,Potency,[2],inactive
NNC(N)=O,Potency,[1],inactive
same,Potency,[2],inactive
O=C(OCCN1CCCCC1)C(O)(c1ccccc1)c1ccccc1,Potency,[1],inactive
same,Potency,[2],inactive
NC(=O)c1cc(N2CC2)c([N+](=O)[O-])cc1[N+](=O)[O-],Potency,[1],inactive
same,Potency,[2],inactive
COc1ccc(CNC(=O)/C=C/c2ccc3[nH]cc(CCN(C)C)c3c2)cc1,Potency,[1],inactive
same,Potency,[2],inactive
C[N+](C)(C)CCOC(=O)CBr,Potency,[1],inactive
same,Potency,[2],inactive
CC(=O)OC1CC(O)C2(C)C(CC(OC(C)=O)C3(C)C2CCC2(C)C(c4ccoc4)C(=O)C4OC423)C1(C)C (configuration not stated),Potency,[1],inactive
same,Potency,[2],inactive
same,Potency,[3],inactive
same,Potency,[4],inactive
same,outcome,[5],inactive
CCCN(CCC)C1CCc2cccc(O)c2C1 (configuration not stated),Potency,[1],inactive
same,Potency,[2],inactive
COC1CC(OC2CCC3(C=O)C(CCC4C3CCC3(C)C(C5=CC(=O)OC5)CCC43O)C2)OC(C)C1OC1OC(CO)C(O)C(O)C1O (configuration not stated),Potency,[1],inactive
same,Potency,[2],inactive
same,Potency,[3],inactive
same,Potency,[4],inactive
same,outcome,[5],inactive
NCC(O)c1cccc(O)c1 (configuration not stated),Potency,[1],inactive
same,Potency,[2],inactive
CC1=C2C(=O)C3[C@@H](CC=C4C[C@@H](O)CC[C@@]43C)[C@@H]2CC[C@]12O[C@@H]1C[C@H](C)CN[C@H]1[C@H]2C (some centres not stated),Potency,[1],inactive
same,Potency,[2],inactive
same,Potency,[3],inactive
same,Potency,[4],inactive
same,outcome,[5],inactive
same,outcome,[6],inactive
COC([CH2][Hg])CNC(=O)c1ccccc1OCC(=O)O (configuration not stated),Potency,[1],inactive
same,Potency,[2],inactive
O=C(N1CCOCC1)N1CCN(c2ccc(Cl)cc2)CC1,Potency,[1],inactive
same,Potency,[2],inactive
same,Potency,[3],inactive
same,Potency,[4],inactive
same,outcome,[5],inactive
same,outcome,[6],inactive
COc1cc(C)[nH]c(=O)c1CNC(=O)c1c(C)n([C@H](C)C2CCOCC2)c2ccccc12,Potency,[1],inactive
same,Potency,[2],inactive
same,Potency,[3],inactive
same,Potency,[4],inactive
same,outcome,[5],inactive
